Results: the supplement of paper PMC13380429

What was measured:
[1] = test system: Vero E6 infected with SARS-CoV-2; assay: morphology score (similarity to uninfected cells); higher = more like uninfected cells; conditions: 24 h
[2] = test system: Vero E6 infected with SARS-CoV-2; assay: SARS-CoV-2 infection rate relative to infected DMSO; higher = more infection, active = 60 or less; conditions: 24 h

Structure (SMILES)	morphology score [1]	SARS-CoV-2 infection rate [2]
O=C(Cc1ccc(Cl)c(Cl)c1)N1CCCC[C@@H]1CN1CCCC1 (10 µM)	0.168	91.5% (inactive)
CCC[C@H](N[C@H]1CCc2cc(F)cc(F)c2C1)C(=O)Nc1cn(C(C)(C)CNCC(C)(C)C)cn1 (10 µM)	0.0166	102% (inactive)
COc1cc(C)[nH]c(=O)c1CNC(=O)c1c(C)n([C@H](C)C2CCOCC2)c2ccccc12 (10 µM)	0.0908	96.5% (inactive)
COc1ccc(CCN(C)CCCN2CCc3cc(OC)c(OC)cc3CC2=O)cc1OC [zatebradine] (10 µM)	-0.00282	112% (inactive)
O=C(c1ccccc1)C(O)c1ccccc1 (stereo unspecified) [benzoin] (10 µM)	-0.114	101% (inactive)
c1ccc2c(c1)sc1ccccc12 [dibenzothiophene] (10 µM)	0.0443	105% (inactive)
CC(=O)Oc1cc2c(s1)CCN(C(C(=O)C1CC1)c1ccccc1F)C2 (stereo unspecified) [prasugrel] (10 µM)	0.0783	108% (inactive)
Cc1ccnc(NC(=O)C(C)c2cccc(C(=O)c3ccccc3)c2)c1 (stereo unspecified) [piketoprofen] (10 µM)	-0.109	107% (inactive)
COc1cc2c(NC3CCN(C)CC3)nc(N3CCCN(C)CC3)nc2cc1OCCOCCN(C)C (10 µM)	0.108	110% (inactive)
Cc1cccc(-c2nn3c(c2-c2ccnc4ccc(C(N)=O)cc24)CCC3)n1 (10 µM)	0.128	100% (inactive)
CC(Cc1ccccc1)NCCC(c1ccccc1)c1ccccc1 (stereo unspecified) [prenylamine] (10 µM)	0.878	19.5% (active)
CCN1CCC[C@H]1CNC(=O)c1c(O)c(Cl)cc(Cl)c1OC [raclopride] (10 µM)	0.124	104% (inactive)
Cc1ccc(-n2nc(C(C)(C)C)cc2NC(=O)NCc2cc(F)ccc2Oc2ccc3c(cnn3CCO)c2)cc1 [pexmetinib] (0.833333 µM)	0.226	105% (inactive)
CC(=O)OCC1=C(C(=O)O)N2C(=O)[C@@H](NC(=O)CS/C(=N/C(C)C)NC(C)C)[C@H]2SC1 [cefathiamidine] (10 µM)	0.162	92% (inactive)
COc1cc(N)cn[n+]1-c1ccccc1 [amezinium] (10 µM)	0.0864	100% (inactive)
C[C@@H]1C(=O)O[C@H]2C[C@@]34[C@H]5C[C@@H](C(C)(C)C)[C@]36[C@@H](OC(=O)[C@@H]6O)O[C@@]4(C(=O)O5)[C@]21O [Ginkgolide A] (10 µM)	-0.0141	114% (inactive)
COc1cc2ncc(-c3ccccc3)nc2cc1OC [tyrphostin-AG-1296] (10 µM)	0.195	108% (inactive)
CC(=O)NCCc1c[nH]c2ccccc12 [N-acetyltryptamine] (10 µM)	0.0383	94.5% (inactive)
CCN(CC)CCOC(=O)C(Cc1cccc2ccccc12)CC1CCCO1 (mixture of isomers) [naftidrofuryl] (10 µM)	0.14	104% (inactive)
Cc1ccc2c(c1)c1c(n2CCc2ccc(C)nc2)CCN(C)C1 [latrepirdine] (10 µM)	0.241	96.5% (inactive)
Cn1c(=O)c2c(ncn2CC2OCCO2)n(C)c1=O [doxofylline] (10 µM)	-0.118	106% (inactive)
O=C[C@H](F)[C@@H](O)[C@@H](O)[C@H](O)CO [2-fluoro-2-deoxy-D-galactose] (10 µM)	0.127	116% (inactive)
NS(=O)(=O)c1cc(C(=O)O)cc(N2CCCC2)c1Oc1ccccc1 [piretanide] (10 µM)	0.0293	110% (inactive)
Nc1nc2cc(-c3ccc4ncc(C(=O)N5CCOCC5)n4c3)ccc2o1 (10 µM)	0.241	92% (inactive)

Structure (SMILES)	morphology score [1]	SARS-CoV-2 infection rate [2]
O[C@@H]1CO[C@H]2[C@@H]1OC[C@@H]2O [isosorbide] (10 µM)	0.0141	112% (inactive)
COc1cc2c(cc1OC)[C@@H]1Cc3ccc(OC)c(OC)c3CN1CC2 [rotundine] (10 µM)	0.0444	110% (inactive)
CN1c2cc3c(cc2N=C(c2ccc(C(=O)O)cc2)c2ccccc21)C(C)(C)CCC3(C)C (0.833333 µM)	-0.141	107% (inactive)
c1cc(CN2CCCCC2)cc(OCCCNc2nc3ccccc3s2)c1 [zolantidine] (10 µM)	0.67	44% (active)
N#CC(c1ccnc(OCc2ccc(CN3CCOCC3)cc2)n1)c1nc2ccccc2s1 (stereo unspecified) (10 µM)	0.195	99.5% (inactive)
CCC[C@@H]1C[C@@H](C(=O)N[C@@H]([C@H]2O[C@H](SC)[C@H](O)[C@@H](O)[C@H]2O)[C@H](C)Cl)N(C)C1 (10 µM)	-0.131	102% (inactive)
O=C(O)c1c2ccccc2cc2ccccc12 [9-anthracenecarboxylic-acid] (10 µM)	0.252	89.5% (inactive)
CC1=C(C)C(=O)C(C(CCCCCC(=O)O)c2ccccc2)=C(C)C1=O (stereo unspecified) [seratrodast] (10 µM)	0.0459	100% (inactive)
Cc1cnc(CNC(=O)c2c(=O)c3ccc(N4CCCN(C)CC4)nc3n3c2sc2ccccc23)cn1 (0.833333 µM)	0.0323	109% (inactive)
C=CC(=O)O [acrylate] (10 µM)	-0.0871	109% (inactive)
CN(CC(=O)O)C(=N)N [creatine] (10 µM)	0.0148	113% (inactive)
CCCCCCCCNC(C)C(O)c1ccc(SC(C)C)cc1 (stereo unspecified) [suloctidil] (10 µM)	0.834	21.5% (active)
CN(C)C(=O)c1cc2cnc(Nc3ccc(N4CCNCC4)cn3)nc2n1C1CCCC1 [ribociclib] (10 µM)	0.244	113% (inactive)
CC(C)Nc1cccnc1N1CCN(C(=O)c2cc3cc(NS(C)(=O)=O)ccc3[nH]2)CC1 [delavirdine] (10 µM)	0.0195	110% (inactive)
O=C(/C=C/c1ccc(O)c(O)c1)O[C@@H]1C[C@](O)(C(=O)O)C[C@@H](O)[C@H]1O [chlorogenic-acid] (10 µM)	0.0432	112% (inactive)
CC(C)(C#N)c1ccc(N2C(=O)OCc3cnc4ccc(-c5cnc6ccccc6c5)cc4c32)cc1 (10 µM)	0.22	104% (inactive)
C#Cc1cccc(Nc2ncnc3cc(OC)c(OCCCCCCC(=O)NO)cc23)c1 (0.833333 µM)	-0.262	122% (inactive)
O=C(Nc1cccnc1)c1cc(-c2ccnc(F)c2)ccc1OCc1ccccc1 (10 µM)	-0.0646	114% (inactive)
CCNC(=O)NS(=O)(=O)c1sc(CC(C)C)cc1-c1ccc(Cn2c(-c3ccccc3)nc(OC)c2C=O)cc1 (10 µM)	0.159	97% (inactive)
C/C(=N\NC(=O)[C@@H]1C(=O)NC[C@H]1c1ccccc1)c1cccc(Br)c1 (10 µM)	-0.162	112% (inactive)
CCO/N=C(\C(=O)N[C@@H]1C(=O)N2C(C(=O)[O-])=C(Sc3nc(-c4cc[n+](C)cc4)cs3)CS[C@H]12)c1nsc(NP(=O)(O)O)n1 [ceftaroline-fosamil] (10 µM)	0.242	87.5% (inactive)
COc1cc(C2Oc3cc([C@H]4Oc5cc(O)cc(O)c5C(=O)[C@@H]4O)ccc3OC2CO)ccc1O (stereo partly specified) [silibinin] (10 µM)	0.0273	104% (inactive)
O=c1n(CCCN2CCN(c3cccc(Cl)c3)CC2)nc2ccccn12 [trazodone] (10 µM)	-0.132	116% (inactive)
CN(C)[C@@H]1C(O)=C(C(N)=O)C(=O)[C@@]2(O)C(O)=C3C(=O)c4c(O)cccc4[C@@](C)(O)[C@H]3[C@H](O)[C@@H]12 [oxytetracycline] (10 µM)	-0.0366	106% (inactive)
